The supplement of paper PMC7366291
Structures can show the parent of a compound that is named as a salt. ± gives the standard deviation or the standard deviation of the averaged measurements.

Tests used:
Conditions in all cases: 25 µM; exposure: 24-48 hpf
[1] = system: Danio rerio Tg(wt1b:EGFP) embryo, pronephros; test: glomerular separation, fold change vs DMSO control; higher = glomeruli further apart (abnormal)
In short: (§1)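 Each feature value is a fold change relative to the mean of same-day DMSO-treated embryos. Embryos of the Tg(wt1b:EGFP) zebrafish line, dechorionated, received 25 μM compound in 0.5% DMSO from 24 to 48 hpf at 28.5°C, in HEPES-buffered E3 with 0.003% PTU. Distances and angles were computed by a Fiji macro from 16 manually set reference points on maximum projections of dorsal pronephros images, and values beyond 2 SD of the feature mean were removed.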

[2] = system: Danio rerio Tg(wt1b:EGFP) embryo, pronephros; test: glomerular width (mean of left and right), fold change vs DMSO control; higher = wider glomerulus
In short: as §1

[3] = system: Danio rerio Tg(wt1b:EGFP) embryo, pronephros; test: fraction of imaged embryos annotated as normal kidney; higher = less nephrotoxic; extreme values may be limits of the assay
In short: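 From 24 to 48 hpf at 28.5°C, dechorionated Tg(wt1b:EGFP) zebrafish embryos in 12-well plates were kept in 5 mM HEPES-buffered E3 with 0.003% PTU, 0.5% DMSO and 25 μM compound. Pronephroi were imaged by widefield fluorescence at 470 nm and judged by eye from maximum projections. Reported is the proportion of embryos per treatment in the normal-kidney category.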

[4] = system: Danio rerio Tg(wt1b:EGFP) embryo, pronephros; test: pronephric angle neck segment to proximal convoluted tubule (mean of left and right), fold change vs DMSO control; higher = larger pronephric angle
In short: as §1

SMILES: NCCNCCNCCNCCN [Tetraethylenepentamine pentahydrochloride]
- glomerular separation [1]: 0.956 ± 0.33
- glomerular width [2]: 1.08 ± 0.041
- fraction of imaged embryos annotated as normal kidney [3]: 0.75
- pronephric angle neck segment [4]: 1.02 ± 0.049

SMILES: NS(=O)(=O)c1cc(C(=O)O)c(NCc2ccco2)cc1Cl [Furosemide]
- glomerular separation [1]: 0.867 ± 0.13
- glomerular width [2]: 0.959 ± 0.097
- fraction of imaged embryos annotated as normal kidney [3]: 0.818
- pronephric angle neck segment [4]: 1.015 ± 0.01

SMILES: COCCCC/C(=N\OCCN)c1ccc(C(F)(F)F)cc1 [Fluvoxamine maleate]
- glomerular separation [1]: 1.05 ± 0.39
- glomerular width [2]: 0.91 ± 0.015
- fraction of imaged embryos annotated as normal kidney [3]: 1
- pronephric angle neck segment [4]: 0.996 ± 0.018

SMILES: C=CC[N@@+]12CC[C@@]34c5ccccc5N5/C=C6/[C@H]7C[C@H]8[C@@]9(CC[N@@+]8(CC=C)C/C7=C/CO)c7ccccc7N(/C=C(/[C@@H](C[C@@H]31)/C(=C\CO)C2)[C@H]54)[C@@H]69 [Alcuronium chloride]
- glomerular separation [1]: 1.23 ± 0.57
- glomerular width [2]: 1.03 ± 0.052
- fraction of imaged embryos annotated as normal kidney [3]: 0.833
- pronephric angle neck segment [4]: 0.958 ± 0.03

SMILES: CCCCOc1cc(C(=O)OCCN(CC)CC)ccc1N [Benoxinate hydrochloride]
- glomerular separation [1]: 0.798 ± 0.38
- glomerular width [2]: 1.07 ± 0.018
- fraction of imaged embryos annotated as normal kidney [3]: 0.833
- pronephric angle neck segment [4]: 0.9693 ± 0.0068

SMILES: Cn1c(=O)c2[nH]cnc2n(C)c1=O [Aminophylline]
- glomerular separation [1]: 0.664 ± 0.15
- glomerular width [2]: 0.992 ± 0.021
- fraction of imaged embryos annotated as normal kidney [3]: 1
- pronephric angle neck segment [4]: 0.871 ± 0.011

SMILES: CN(C)CCN1C(=O)c2ccccc2N(C)c2ccccc21 [Dibenzepine hydrochloride]
- glomerular separation [1]: 1.21 ± 0.68
- glomerular width [2]: 1.08 ± 0.047
- fraction of imaged embryos annotated as normal kidney [3]: 0.75
- pronephric angle neck segment [4]: 0.967 ± 0.086

SMILES: CC(C(=O)O)c1ccc(C(=O)c2ccccc2)s1 (stereo not drawn) [Tiaprofenic acid]
- glomerular separation [1]: 1.58 ± 0.4
- glomerular width [2]: 1.07 ± 0.067
- fraction of imaged embryos annotated as normal kidney [3]: 0.667
- pronephric angle neck segment [4]: 1.03 ± 0.015

SMILES: Cc1oncc1C(=O)Nc1ccc(C(F)(F)F)cc1 [Leflunomide]
- glomerular separation [1]: 2.27 ± 1
- glomerular width [2]: 1.19 ± 0.15
- fraction of imaged embryos annotated as normal kidney [3]: 0.167
- pronephric angle neck segment [4]: 1.23 ± 0.054

SMILES: CN(C)CCCN1c2ccccc2CCc2ccccc21 [Imipramine hydrochloride]
- glomerular separation [1]: 0.946 ± 0.39
- glomerular width [2]: 1.02 ± 0.14
- fraction of imaged embryos annotated as normal kidney [3]: 0.75
- pronephric angle neck segment [4]: 0.996 ± 0.041

SMILES: CN1Cc2c(N)cccc2C(c2ccccc2)C1 (stereo not drawn) [Nomifensine maleate]
- glomerular separation [1]: 0.973 ± 0.34
- glomerular width [2]: 1.04 ± 0.051
- fraction of imaged embryos annotated as normal kidney [3]: 1
- pronephric angle neck segment [4]: 1.01 ± 0.065

SMILES: CC(C)(C)NC(=O)[C@@H]1C[C@@H]2CCCC[C@@H]2CN1C[C@@H](O)[C@H](Cc1ccccc1)NC(=O)[C@H](CC(N)=O)NC(=O)c1ccc2ccccc2n1 [Saquinavir mesylate]
- glomerular separation [1]: 1.08 ± 0.35
- glomerular width [2]: 1.04 ± 0.085
- fraction of imaged embryos annotated as normal kidney [3]: 0.909
- pronephric angle neck segment [4]: 0.977 ± 0.016
